Assay [1] is described as follows: cAMP Responsive Elements (CRE) small molecule antagonists, cell-based qHTS assay: qHTS cell viability counter screen (AID 2060913). Further: nearly all actives have a fitted effect of over 40% in size. In short, it runs like this:
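HEK293T CRE-bla, 2,000 cells/well, 18 h preincubation; cpd in DMSO + NKH477 0.25 uM final, 3 h 37 C/5% CO2; LiveBLAzer 2 h RT, then CellTiter-Glo 30 min RT, luminescence.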
Background: In qHTS, concentration-response curves come from the screen itself.

Assay [2] in a line: cAMP Responsive Elements (CRE) small molecule agonists, cell-based qHTS assay: qHTS cell viability counter screen (AID 2060914). Further: nearly all actives have a fitted effect of over 50% in size. In short, it runs like this: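 Luminescence read-out (CellTiter-Glo, 30 min RT) of ATP-based viability in CRE-bla HEK 293T cells, run in the same wells as the β-lactamase reporter assay after 3 h compound treatment at 37 °C.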

Results filed as inconclusive are left out. Unmarked numbers belong to inactive results. Active and inactive are the calls of the source. The call rests on the fitted dose curve; in most records, active means well fitted cell-killing curve with a large enough effect in the repeat runs; inconclusive means weak or mixed curves, or effect the other way; inactive means flat fitted curve, though single readings scatter.
On the % scale 0 is the no-effect control and ±100 the full control effect.

Turning to `O=C1CCCCCN1`, the Potency entry in assay [1] and in assay [2] was “inactive” each time.

With `CN(C)CCN(Cc1ccc(Cl)cc1)c1ccccn1`, the Potency result in assay [1] and in assay [2] was “inactive” each time.

Take `COc1c2occc2c(OC)c2c(=O)cc(C)oc12`: the Potency entry in assay [1] and in assay [2] was “inactive” each time.

For `N#[N+]c1ccc2c(S(=O)(=O)[O-])cccc2c1O`, the Potency entry in assay [1] and in assay [2] was “inactive” each time.

On to `CC[C@H](C)C(=O)O[C@H]1C[C@@H](C)C=C2C=C[C@H](C)[C@H](CC[C@@H]3C[C@@H](O)CC(=O)O3)[C@H]21`, for which the Potency entry in assay [1] and in assay [2] was “inactive” each time.

Regarding `COP(=O)(O)OP(=O)(O)OC`, the Potency result in assay [1] and in assay [2] was “inactive” in each case.

For `COC(C)(C)CCCC(C)CC=O` (stereo not given), the Potency result in assay [1] and in assay [2] was “inactive” throughout.

Take `CC(CCc1ccccc1)NCC(O)c1ccc(O)c(C(N)=O)c1` (stereo not given): the Potency entry in assay [1] and in assay [2] was “inactive” in each case.

Take `CC(C)(C)C1(CCc2ccc(Cl)cc2)CO1` (stereo not given): the Potency entry in assay [1] and in assay [2] was “inactive” throughout.

On to `Oc1ccc(Cc2ccccc2)cc1`, for which the Potency entry in assay [1] and in assay [2] was “inactive” each time.

`COc1cccc([C@H](O)C2CCN(CCc3ccc(F)cc3)CC2)c1OC`: the Potency result in assay [1] and in assay [2] was “inactive” throughout.

On to `N#Cc1ccc(C(c2ccc(C#N)cc2)n2cncn2)cc1`, for which the Potency entry in assay [1] and in assay [2] was “inactive” each time.

Turning to `C1=CCCC1`, the Potency result in assay [1] and in assay [2] was “inactive” throughout.

For the compound `CC(=O)CC(=O)Nc1ccc(C)cc1C`, the Potency result in assay [1] and in assay [2] was “inactive” throughout.

On to `C=C(C)[C@@H]1CC=C(C)C(=O)C1`, for which the Potency result in assay [1] and in assay [2] was “inactive” throughout.

With `CCOC(=O)c1ccccc1C(=C1C=C(Br)C(=O)C(Br)=C1)c1cc(Br)c(O)c(Br)c1`, the Potency entry in assay [1] and in assay [2] was “inactive” throughout.

Take `CN[C@@H]1[C@H](O)[C@H](NC)[C@H]2O[C@@]3(O)C(=O)C[C@@H](C)O[C@H]3O[C@@H]2[C@H]1O`: the Potency result in assay [1] and in assay [2] was “inactive” each time.

With `COC(=O)c1ccc([N+](=O)[O-])cc1`, the Potency result in assay [1] and in assay [2] was “inactive” each time.

For the compound `c1cnc(N2CCN(Cc3ccc4c(c3)OCO4)CC2)nc1`, the Potency entry in assay [1] and in assay [2] was “inactive” each time.

On to `CC(=O)c1ccc2c(c1)[C@H](NC(=O)c1ccc(F)cc1)[C@@H](O)C(C)(C)O2`, for which the Potency result in assay [1] and in assay [2] was “inactive” throughout.

For `Nc1nc(-c2ccccc2)cs1`, the Potency entry in assay [1] and in assay [2] was “inactive” each time.

On to `N=C(N)c1ccc(OCCCCCOc2ccc(C(=N)N)cc2)cc1`, for which the Potency result in assay [1] and in assay [2] was “inactive” in each case.

Turning to `O=C1CCc2ccccc2O1`, the Potency entry in assay [1] and in assay [2] was “inactive” throughout.

For the compound `CC(=O)OCC(C)OC(C)=O` (stereo not given), the Potency entry in assay [1] and in assay [2] was “inactive” in each case.

On to `CC1(C)C(=O)N(Br)C(=O)N1Cl`, for which the Potency entry in assay [1] and in assay [2] was “inactive” throughout.

Take `O=S(=O)(O)c1cc(S(=O)(=O)O)c2ccc3c(S(=O)(=O)O)cc(S(=O)(=O)O)c4ccc1c2c43`: the viability change, negative = cytotoxic in assay [1] was 3.35% [at 18.9 µM]. The activity change, negative = cytotoxicity in assay [2] was -11.7% [at 18.9 µM].

Turning to `CCc1cccc(C)c1`, the Potency entry in assay [1] and in assay [2] was “inactive” each time.

Consider `CC(=O)CCC1=C(C)CCCC1(C)C`, for which the Potency result in assay [1] and in assay [2] was “inactive” in each case.

Take `CC(C)NCC(O)c1cc(O)cc(O)c1` (stereo not given): the Potency result in assay [1] and in assay [2] was “inactive” throughout.

Regarding `CC(C)(C)C(O)/C=C/c1ccc2c(c1)OCO2` (stereo not given), the Potency entry in assay [1] and in assay [2] was “inactive” in each case.

`CC(C)CC(C)CC(O)CC(C)C` (stereo not given): the Potency result in assay [1] and in assay [2] was “inactive” throughout.

Consider `CC(=O)[O][Al][O]C(C)=O`, for which the Potency entry in assay [1] and in assay [2] was “inactive” in each case.

`CC1COc2ccccc2N1` (stereo not given): the Potency result in assay [1] and in assay [2] was “inactive” in each case.

`CCOC(OCC)OCC`: the Potency result in assay [1] and in assay [2] was “inactive” in each case.

As to `CCCOCC(C)OCC(C)O` (stereo not given), the Potency entry in assay [1] and in assay [2] was “inactive” each time.

For the compound `OCCc1ccccc1`, the Potency entry in assay [1] and in assay [2] was “inactive” in each case.

Turning to `CCOc1ccccc1OCC`, the Potency entry in assay [1] and in assay [2] was “inactive” in each case.

In the case of `CCOCC(C)O` (stereo not given), the Potency entry in assay [1] and in assay [2] was “inactive” throughout.

On to `Cc1ccc(-c2ccccc2)cc1`, for which the Potency entry in assay [1] and in assay [2] was “inactive” throughout.

With `CCOC(=O)C1=NOC(c2ccccc2)(c2ccccc2)C1`, the Potency result in assay [1] and in assay [2] was “inactive” in each case.

Take `CN1CCN2c3ccccc3Cc3ccccc3C2C1` (stereo not given): the Potency entry in assay [1] and in assay [2] was “inactive” throughout.

Take `O=C(O)c1ccc[n+]([O-])c1`: the Potency entry in assay [1] and in assay [2] was “inactive” throughout.

Regarding `C[C@]12CCC(=O)C=C1CC[C@@H]1[C@@H]2[C@@H](O)C[C@@]2(C)[C@H]1CC[C@]2(O)C(=O)COC(=O)CCC(=O)O`, the Potency entry in assay [1] and in assay [2] was “inactive” each time.

As to `CCCCCCCC(=O)OCC(O)CO` (stereo not given), the Potency result in assay [1] and in assay [2] was “inactive” throughout.

For the compound `CCC(=O)OC`, the Potency result in assay [1] and in assay [2] was “inactive” in each case.

As for `Nc1nc(N)nc(-c2ccccc2)n1`, the Potency result in assay [1] and in assay [2] was “inactive” in each case.

For `CC(C)Cc1ccc(C(C)C(=O)O)cc1` (stereo not given), the Potency result in assay [1] and in assay [2] was “inactive” each time.

Regarding `Clc1cc(Cl)cc(Cl)c1`, the Potency result in assay [1] and in assay [2] was “inactive” throughout.

On to `CCCCCCCCCCCCCCC`, for which the Potency entry in assay [1] and in assay [2] was “inactive” throughout.

As to `C#Cc1cccc(Nc2ncnc3cc(OCCOC)c(OCCOC)cc23)c1`, the Potency result in assay [1] and in assay [2] was “inactive” throughout.

`CC(C)NCC(O)c1ccc2ccccc2c1` (stereo not given): the Potency result in assay [1] and in assay [2] was “inactive” throughout.

For the compound `CNC(=O)c1c(I)c(NC(C)=O)c(I)c(C(=O)O)c1I`, the Potency entry in assay [1] and in assay [2] was “inactive” in each case.

Consider `O=C1CC2(CCCC2)CC(=O)N1`, for which the Potency entry in assay [1] and in assay [2] was “inactive” in each case.

With `CCCCCCN`, the Potency entry in assay [1] and in assay [2] was “inactive” in each case.

For the compound `C=C(C)C(=O)OCc1ccccc1`, the Potency entry in assay [1] and in assay [2] was “inactive” throughout.

For the compound `NC(N)=NCCN1CCCCCCC1`, the viability change, negative = cytotoxic in assay [1] is 0.247% [at 0.349 µM]. In addition, in assay [2], the activity change, negative = cytotoxicity is -6.13% [at 0.349 µM].

Regarding `Nc1cc(S(=O)(=O)O)ccc1S(=O)(=O)O`, the Potency entry in assay [1] and in assay [2] was “inactive” each time.

Regarding `CCc1nn(C2CCCCC2)c2cc(C3(C#N)CCC(C(=O)O)CC3)ccc12` (stereo not given), the Potency entry in assay [1] and in assay [2] was “inactive” each time.

`Nc1ccc(NC(=O)c2ccc(N)cc2)cc1`: the Potency entry in assay [1] and in assay [2] was “inactive” each time.

For `CC(CN1c2ccccc2Sc2ccccc21)N(C)C` (stereo not given), the Potency entry in assay [1] and in assay [2] was “inactive” in each case.
